From PubChem BioAssay (Tox21)
Inconclusive results are not listed. Values without a mark were called inactive. The source made the active and inactive calls. Calls follow the shape of the dose curve; as a rule, active = well fitted activation curve with a large enough effect in the signal ratio in the repeat runs (not every such curve was filed as active); inconclusive = weak or mixed curves; inactive = flat fitted curve, though single readings scatter; the % refers to the signal ratio.

Assay: qHTS assay to identify small molecule agonists of H2AX (AID 1224845)
Details: CHO-K1 phospho-H2AX Ser139 HTRF, 3 h; series mostly up to 154 µM; activation (H2AX phosphorylation): at the top concentration
Excerpt: National Center for Advancing Translational Sciences [NCATS]
NIH Chemical Genomics Center [NCGC]
U.S. Environmental Protection Agency [EPA]
National Institutes of Environmental Health Sciences [NIEHS]
National Toxicology Program [NTP]
U.S. Food and Drug Administration [FDA]
HTRF phospho-H2AX (Ser139) assay (Cisbio Bioassays, US) enables the quantitative detection of the histone variant H2AX when phosphorylated on serine 139. When double-stranded DNA breaks, either by ionizing radiation or endogenous physiological processes, H2AX becomes phosphorylated at Ser139. This phospho-Ser139 serves as a sensitive biomarker for the detection of such breaks, localizing the site of DNA repair. So, HTRF phospho-H2AX Ser139 is a pertinent assay to study genome stability, the cell cycle, DNA repair, and it serves as a biomarker for cancer, and to understand aging. Wild type CHO-K1 cells were used to identify the inducers of Phospho-H2AX Ser 139 from the Tox21 10K compound collections.
Tox21 Assay Protocol Summary:
The CHO-K1 cells suspended in culture medium containing 10% FBS were dispensed at 1000 cells/ 3 ul/well in 1536-well white wall/solid bottom plates (Greiner Bio-One North America, NC) using a Multidrop Combi (Thermo Fisher Scientific Inc., Waltham, MA). After the assay plates were incubated at 37C overnight, 23 nl of compounds at 15 concentrations (from 5-48 columns) or positive control (from 1 to 4 columns) were transferred to the assay plates using a Pintool station (Wako, San Diego, CA) into each well resulting in a final DMSO concentration of 0.76%. After 3hr incubation at 37C, 1 uL/well Supplemented Lysis buffer (diluted 100 fold blocking reagent in lysis buffer) (HTRF Phospho-H2A.X (S139) Assay kit from Cisbio US Inc., Bedford, MA) was added using a Flying Reagent Dispenser (FRD) (Aurora Discovery, CA). After 10sec spin at 1000 rpm in a plate centrifuge, the assay plates were incubated at room temperature for 30 min. Then followed by the addition of 1 uL/well detection buffer (containing a mixture of two antibodies, one labeled with cryptate, Anti pH2AX (S139)-K and another labeled with d2, Anti H2AX-d2) using FRD. After incubation at room temperature for 24 hr, the time resolved fluorescence at excitation 320 nm and emissions at 665 nm and 620 nm was measured using an Envision plate reader (PerkinElmer, Waltham, MA).
% is scaled to controls: 0 for no effect and ±100 for the full control effect.

Compound | activation (H2AX phosphorylation) | Potency
CC/C=C\CCCCCO | 0.844% | –
Oc1cc(Cl)cc(Cl)c1Cl | 0.83% | –
CCOc1ccc2ccccc2c1C(=O)N[C@@H]1C(=O)N2[C@@H]1SC(C)(C)[C@@H]2C(=O)O | -1.57% [at 70.9 µM] | –
O=C1CCc2cc(OCCCCc3nnnn3C3CCCCC3)ccc2N1 | -0.939% [at 70.9 µM] | –
CCCCOC(=O)CC | -1.76% | –
CCCC[P+](C)(CCCC)CCCC | 0.338% | –
COc1cccc(OC)c1C(=O)O | -0.37% | –
CCC(C)n1ncn(-c2ccc(N3CCN(c4ccc(OC[C@H]5CO[C@](Cn6cncn6)(c6ccc(Cl)cc6Cl)O5)cc4)CC3)cc2)c1=O (stereo not given in full) | 1.24% [at 70.9 µM] | –
NC(=S)NC(N)=S | 0.291% | –
Cc1nc(-c2ccc(Cl)cc2)oc1COC(C)(C)C(=O)O | -3.9% [at 70.9 µM] | –
C1CCC(SSC2CCCCC2)CC1 | 0.503% | –
Cc1c(C)c2c(c(C)c1OC(=O)c1cccnc1)CC[C@@](C)(CCC[C@H](C)CCC[C@H](C)CCCC(C)C)O2 | -2.95% [at 70.9 µM] | –
CNc1ccc([N+](=O)[O-])cc1 | 0.0075% | –
CCCC(=O)OCCc1ccccc1 | 6.04% | –
c1ccc(C(O[C@@H]2CCCN(CCc3ccc4c(c3)OCO4)C2)c2ccccc2)cc1 | -1.21% | –
CCCCCCC1CCCC(=O)O1 (stereo not given) | -2.04% | –
Cc1cc(C(C#N)c2ccc(Cl)cc2)c(Cl)cc1NC(=O)c1cc(I)cc(I)c1O (stereo not given) | 0.0347% [at 70.9 µM] | –
Cc1cc(C(C)(C)C)c(O)c(C)c1Cn1c(=O)n(Cc2c(C)cc(C(C)(C)C)c(O)c2C)c(=O)n(Cc2c(C)cc(C(C)(C)C)c(O)c2C)c1=O | -10.9% | –
CC1=CCC(=C(C)C)CC1 | -1.27% | –
Cc1c2ccccc2c(C)c2c1ccc1ccccc12 | – | inactive

Compound | activation (H2AX phosphorylation) | Potency
CC(C)(C)NSc1nc2ccccc2s1 | 1.86% | –
CCCc1ccc(OCC(=O)N2CCN(C(=O)COc3ccc(CCC)cc3OC)CC2)c(OC)c1 | 3.14% [at 70.9 µM] | –
CC(C)(c1cc(Br)c(OCC(Br)CBr)c(Br)c1)c1cc(Br)c(OCC(Br)CBr)c(Br)c1 (stereo not given) | 0.934% [at 70.9 µM] | –
O=C(O)Cc1ccc2c(c1)C(=O)c1ccccc1CO2 | 0.117% [at 70.9 µM] | –
C=CC(C)(CCC=C(C)C)OC=O (stereo not given) | -2.36% | –
Cc1ccc(C)cc1 | 2.36% | –
CCCCOC(=O)CO | 1.26% | –
OCC(F)(F)F | 0.0025% | –
C=C(CC)C(=O)c1ccc(OCC(=O)O)c(Cl)c1Cl | – | inactive
CC(=O)c1ccc(C(C)=O)cc1 | -0.776% | –
O=[N+]([O-])c1cccc(C(F)(F)F)c1 | -1.64% | –
c1cnccn1 | -0.459% | –
O=C(O)[C@H](O)[C@@H](O)[C@H](O[C@@H]1O[C@H](CO)[C@H](O)[C@H](O)[C@H]1O)[C@H](O)CO | -1.1% [at 70.9 µM] | –
OCCN1CCN(CCCN2c3ccccc3Sc3ccc(C(F)(F)F)cc32)CC1 | 5.58% [at 70.9 µM] | –
O=C(Oc1ccccc1)Oc1ccccc1 | 2.84% | –
CCC(C)[O-].CCC(C)[O-].CCOC(=O)/C=C(/C)[O-].[Al+3] | 0.144% | –
CCCCCCCCCCOC(=O)c1ccccc1C(=O)OCCCCCCCC | -0.456% | –
CC(CCc1ccccc1)NCC(O)c1ccc(O)c(C(N)=O)c1 (stereo not given) | -2.94% | –
Cc1ccc(-c2ccccc2)cc1 | 4.3% | –
O=[N+]([O-])c1ccc(F)c(Cl)c1 | 0.815% | –
